# Source: PMC5540273 (PLoS ONE, 2017)
# Tests used:
# Conditions in all cases: concentration: 1 μM, replicates: in singlicate; n = 1
# PKAC-beta = system: T1, PKAC-beta
# T1 construct: gene PRKACB
# PKMYT1 = system: PKMYT1
# PKN1 = system: PKN1
# PKN2 = system: PKN2
# PLK1 = system: PLK1
# PLK2 = system: PLK2
# PLK3 = system: PLK3
# PLK4 = system: PLK4
# PRKCD = system: PRKCD
# PRKCE = system: PRKCE
# 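Further: KINOMEscan kinase panel screen.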
Structure (SMILES),%Inh (PKAC-beta),%Inh (PKMYT1),%Inh (PKN1),%Inh (PKN2),%Inh (PLK1),%Inh (PLK2),%Inh (PLK3),%Inh (PLK4),%Inh (PRKCD),%Inh (PRKCE)
CCn1c(-c2c(N)noc2C)nc2cnccc21 [SB-737856],0%,0%,29%,0%,0%,0%,0%,0%,0%,0%
Cn1cncc1-c1cc2c(Nc3ccc(OCc4ccccc4)cc3)ncnc2cn1 [GW281179],7%,0%,0%,0%,0%,0%,0%,0%,3%,4%
Cc1ccccc1Cn1ccn2c(=O)cc(N3CCOCC3)nc12 [GSK2269905],1%,0%,0%,0%,0%,0%,0%,0%,0%,7%
O=C(Nc1n[nH]c2nc(-c3ccco3)c(Br)cc12)C1CCN(Cc2ccccc2)C1.O=C(O)[C@H](O)[C@@H](O)C(=O)O (centres unmarked) [SB-742034],15%,8%,0%,41%,3%,24%,5%,22%,35%,1%
COc1ccc(Nc2nccc(NCCNC(=O)Nc3cc(C)ccc3C)n2)cc1 [GSK1379899],0%,2%,30%,0%,0%,0%,0%,0%,10%,0%
CNc1cc(-c2ccc3c(N)n[nH]c3c2)nc(N)n1 [GSK2224810],0%,4%,10%,0%,0%,0%,0%,5%,0%,15%
CNC(=O)c1ccc(C)c(-n2c(C)cc(OCc3ccc(F)cc3F)c(Br)c2=O)c1,74%,0%,0%,19%,0%,0%,0%,0%,7%,35%
COc1ccc(Nc2nccc(N3CCC(NC(=O)C(C)c4ccc(Cl)cc4)CC3)n2)cc1 (centres unmarked) [GSK1379812],8%,9%,0%,6%,20%,0%,0%,13%,0%,1%
Nc1nccc(-c2c(-c3ccc(F)cc3)ncn2C2CCN(Cc3ccccc3)CC2)n1 [SB-219980],0%,26%,0%,0%,12%,28%,10%,8%,0%,1%
CN1c2ccc(-c3ccc(C(N)=O)cc3)cc2-c2[nH]ncc2S1(=O)=O,0%,0%,0%,0%,4%,3%,13%,0%,3%,12%
Cl.Cl.Cl.N#Cc1ccc(CCNc2nccc(-c3cccc(CN4CCNCC4)c3)n2)cc1 [GSK2137462],5%,18%,0%,2%,5%,5%,0%,6%,18%,76%
CCn1c(-c2ccccc2)nc2cnccc21 [SB-733416],3%,30%,0%,0%,0%,0%,0%,0%,8%,22%
COc1ccc(Nc2nccc(-c3ccc(NC(=O)c4cc5cc(F)ccc5[nH]4)cc3)n2)cc1 [GSK1229496],0%,0%,13%,0%,0%,0%,0%,0%,0%,6%
COC(=O)C(Cc1ccccc1)NC(=O)NC1CCN(c2ccnc(Nc3ccc(F)cc3)n2)C1 (centres unmarked) [GSK1379714],0%,0%,41%,0%,6%,0%,0%,12%,1%,20%
Cn1cnc2c(N)ncnc21 [SKF-97623],0%,0%,0%,0%,0%,0%,0%,0%,0%,9%
COc1cccc(NC(=O)Nc2ccc(C)c(-c3ccc(C(=O)Nc4ccncc4)cc3)c2)c1 [GSK1398474],0%,0%,0%,14%,0%,0%,0%,6%,15%,0%

Structure (SMILES),%Inh (PKAC-beta),%Inh (PKMYT1),%Inh (PKN1),%Inh (PKN2),%Inh (PLK1),%Inh (PLK2),%Inh (PLK3),%Inh (PLK4),%Inh (PRKCD),%Inh (PRKCE)
COC(=O)C(NC(=O)NC1CCN(c2ccnc(Nc3ccc(F)cc3)n2)C1)c1ccccc1 (centres unmarked) [GSK1379712],0%,0%,18%,0%,13%,3%,4%,1%,0%,18%
Cc1ccc(NC(=O)Nc2ccccc2F)cc1-c1ccc(C(=O)Nc2ccncc2)cc1 [GSK1398477],32%,18%,26%,12%,5%,0%,0%,0%,19%,4%
CCc1ccc(-c2ccc3c(c2)-c2n[nH]cc2S(=O)(=O)N3C)cc1,12%,2%,0%,0%,6%,0%,7%,0%,0%,14%
COc1ccc(CSc2nnc(-c3ccc4nccn4c3)o2)cc1C(F)(F)F,26%,28%,3%,33%,0%,42%,16%,11%,20%,21%
COc1cc2ncnc(Nc3cccc(Br)c3)c2cc1OC.Cl [GI230329],0%,0%,0%,0%,2%,0%,0%,0%,3%,11%
COc1nccc(-c2c(-c3ccc(F)cc3)ncn2CCCN2CCOCC2)n1 [SB-282852],16%,0%,0%,0%,0%,0%,13%,20%,38%,0%
NS(=O)(=O)c1cccc(N/C=C2\C(=O)Nc3ccc(S(=O)(=O)Cc4c(Cl)cccc4Cl)cc32)c1 [GSK398099],0%,5%,38%,0%,1%,0%,0%,18%,0%,11%
CC(C)c1ccc(O)cc1Nc1ccnc2ccc(C(F)(F)F)cc12 [GW482059],16%,0%,36%,0%,0%,0%,0%,0%,0%,0%
O=C(Nc1n[nH]c2nc(-c3cccs3)c(Br)cc12)C1CCCC1 [SB-743341],0%,0%,0%,5%,0%,21%,26%,25%,29%,0%
Cn1cncc1C(=O)NC1CCN(c2ccnc(Nc3ccc(F)cc3)n2)C1 (centres unmarked) [GSK1379717],0%,0%,52%,0%,12%,0%,11%,0%,0%,0%
O=c1cc(N2CCOCC2)nc2n(Cc3ccccc3F)ccn12 [GSK2297428],0%,0%,7%,0%,13%,0%,0%,8%,0%,1%
Cc1c(Cn2c3ccccc3n3c(=O)cc(N4CCOCC4)nc23)cccc1C(F)(F)F [GSK2306394],0%,0%,100%,0%,0%,0%,0%,0%,0%,0%
Nc1cccc(-c2ccc3c(N)n[nH]c3c2)n1 [GSK2192730],0%,0%,37%,0%,0%,0%,0%,8%,0%,0%
Cc1ccc(-c2nc(Nc3ccncc3)c3ccccc3n2)s1 [GSK189015],18%,19%,26%,20%,0%,0%,0%,0%,15%,0%
CC(C)c1cc(-c2ccc3c(N)n[nH]c3c2)nc(N)n1 [GSK2250882],0%,14%,0%,0%,0%,0%,0%,0%,0%,5%
Nc1ncnc2occ(-c3ccc4c(c3)CCN4C(=O)Cc3cc(F)ccc3F)c12 [GSK2645446],8%,0%,7%,0%,0%,0%,0%,5%,0%,0%
